Several values for one entry are separate records, joined by “and”; a condition that tells them apart may be missing. Identical values can stand only once. Records with an inconclusive call do not appear. Activity calls are given as the source filed them. Calls follow the shape of the dose curve; as a rule, active = well fitted curve in the direction sought with a large enough effect; inconclusive = small, poorly fitted or top-dose-only effect, or another doubt; inactive = no such curve, though single readings can be large; an effect the other way counts as inactive or inconclusive.
Columns and labels:
[1] = qHTS of pediatric cancer cell lines to identify multiple opportunities for drug repurposing: Primary screen for DAOY cells (AID 1347090); also: nearly all actives have a fitted effect of over 55% in size
How it was run: (§1)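 Eight- or eleven-point concentration series, 48 h treatment at 37 degrees C in growth media; readout CellTiter-Glo luminescence. Potency and efficacy were taken from the concentration-response curves.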

[2] = qHTS of pediatric cancer cell lines to identify multiple opportunities for drug repurposing: Primary screen for SJ-GBM2 cells (AID 1347091)
How it was run: as §1

[3] = qHTS of pediatric cancer cell lines to identify multiple opportunities for drug repurposing: Primary screen for A673 cells (AID 1347092); also: nearly all actives have a fitted effect of over 45% in size
How it was run: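 Cell viability of A673 measured by CellTiter-Glo ATP luminescence after 48 hours compound exposure. Dilution series spanned 0.78 nM to 46 µM (MIPE, 11-point) or 0.59 nM to 46 µM (NPC, 8-point); bortezomib 2.3 uM positive control.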

[4] = qHTS of pediatric cancer cell lines to identify multiple opportunities for drug repurposing: Primary screen for SK-N-MC cells (AID 1347093)
How it was run: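 Metabolically active cells were quantified by ATP-dependent luminescence (CellTiter-Glo, 15 min at room temperature) following 48 h treatment. Cells had been plated at 500-1,000 per well and settled for 5 h beforehand.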

[5] = qHTS of pediatric cancer cell lines to identify multiple opportunities for drug repurposing: Primary screen for BT-37 cells (AID 1347094)
How it was run: (§2)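 CRCs from 8- or 11-point titrations (lowest final 0.59 nM NPC, 0.78 nM MIPE). Cell viability: CellTiter-Glo after 48 h incubation, 15 min room-temperature development, luminescence imaging.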

[6] = qHTS of pediatric cancer cell lines to identify multiple opportunities for drug repurposing: Primary screen for U-2 OS cells (AID 1347096); also: nearly all actives have a fitted effect of over 50% in size
How it was run: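 Cells (500-1,000/well) in growth media were settled 5 h at 37 degrees C, then given compounds for 48 h. Viability was read as CellTiter-Glo luminescence. Primary runs used MIPE at 11 points (0.78 nM-46 µM) and NPC at 8 points (0.59 nM-46 µM); follow-ups used 11 points.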

[7] = qHTS of pediatric cancer cell lines to identify multiple opportunities for drug repurposing: Primary screen for Saos-2 cells (AID 1347097); also: nearly all actives have a fitted effect of over 40% in size
How it was run: as §2

[8] = qHTS of pediatric cancer cell lines to identify multiple opportunities for drug repurposing: Primary screen for SK-N-SH cells (AID 1347098); also: nearly all actives have a fitted effect of over 65% in size
How it was run: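 Cells (500-1,000/well) rested 5 h, then received compounds for 48 h; metabolically active cells were measured by CellTiter-Glo luminescence. Final concentrations spanned up to 46 µM (MIPE, 11-point) or 0.59 nM-46 µM (NPC, 8-point) in primary screens, 11-point in follow-ups.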

[9] = qHTS of pediatric cancer cell lines to identify multiple opportunities for drug repurposing: Primary screen for NB-EBc1 cells (AID 1347095)
How it was run: as §2

[10] = qHTS of pediatric cancer cell lines to identify multiple opportunities for drug repurposing: Primary screen for NB1643 cells (AID 1347099); also: nearly all actives have a fitted effect of over 50% in size
How it was run: as §2

Measured: Potency
Potency is read from the fitted curve at half-maximal effect.

CN1[C@@H]2CCC[C@@H]1CC(NC(=O)c1nn(C)c3ccccc13)C2 (stereo partly specified)
not listed: [8] | [9] | [10]
inactive: all other assays above

O=C(NOCC(O)CO)c1cc(Br)c(F)c(F)c1Nc1ccc(I)cc1F (stereo unspecified)
active: [1] 14.8 µM | [3] 9.35 µM | [4] 0.132 µM | [8] 0.341 µM
inactive: [2] | [5]

CN1C[C@H]2c3ccccc3Oc3ccc(Cl)cc3[C@@H]2C1
not listed: [5]
inactive: all other assays above

Cc1ccccc1C(C(=O)NC1CCCCC1)N(C(=O)Cn1ccnc1C)c1cccc(F)c1 (stereo unspecified)
active: [4] 23.5 µM
not listed: [7] | [9]
inactive: all other assays above

CC(=O)c1ccc(S(=O)(=O)NC(=O)NC2CCCCC2)cc1
not listed: [6]
inactive: all other assays above

Cc1cc(OCCCc2c(C(=O)O)n(Cc3cccnc3)c3c(-c4c(COc5ccc(N6CCN([S+](C)(=O)[O-])CC6)cc5)nn(C)c4C)cccc23)cc(C)c1Cl
inactive: [6]
active: [1] 18.7 µM | [2] 23.5 µM | [3] 23.5 µM | [4] 5.9 µM | [9] 23.5 µM | [10] 23.5 µM

Clc1ccc(C(c2ccc(Cl)cc2)n2cc[n+](CC(OCc3ccc(Cl)cc3Cl)c3ccc(Cl)cc3Cl)c2)cc1 (stereo unspecified)
active: [1] 23.5 µM | [2] 23.5 µM | [3] 18.7 µM | [4] 7.43 µM | [5] 21.7 µM | [9] 23.5 µM | [7] 11.8 µM | [8] 24.1 µM | [10] 23.5 µM

N[C@H](CSC(c1ccccc1)(c1ccccc1)c1ccccc1)C(=O)O
active: [1] 18.7 µM | [2] 5.26 µM | [3] 9.35 µM | [4] 14.8 µM | [9] 11.8 µM | [7] 9.35 µM
inactive: [6] | [8] | [10]

N#CC1(c2ccc(NC(=O)c3cccnc3NCc3ccncc3)cc2)CCCC1
not listed: [5] | [6] | [7]
inactive: all other assays above

CS(=O)c1ccc(-c2nc(-c3ccc(F)cc3)c(-c3ccncc3)[nH]2)cc1 (stereo unspecified)
inactive: [1] | [6]
active: [2] 42.9 µM | [3] 34 µM | [4] 8.55 µM | [7] 10.8 µM

CC=CC(=O)N(CC)c1ccccc1C
active: [9] 14.8 µM
not listed: [5] | [8] | [10]
inactive: all other assays above

CO[C@H]1C=CO[C@@]2(C)Oc3c(C)c(O)c4c(O)c(c5c(c4c3C2=O)NC2(CCN(CC(C)C)CC2)N=5)=NC(=O)C(C)=CC=C[C@H](C)[C@H](O)[C@@H](C)[C@@H](O)[C@@H](C)[C@H](OC(C)=O)[C@H]1C
not listed: [6]
inactive: all other assays above

CC1(C)S[C@H]2[C@H](NC(=O)[C@@H](N)c3ccc(O)cc3)C(=O)N2[C@@H]1C(=O)O
active: [1] 9.35 µM | [2] 16.6 µM | [3] 0.935 µM | [4] 0.743 µM | [5] 6.85 µM | [9] 16.6 µM | [8] 24.1 µM | [10] 1.18 µM

COc1cc2ncnc(-n3nc(-c4ccccn4)nc3N)c2cc1OC
active: [1] 18.7 µM | [2] 14.8 µM | [3] 3.72 µM | [4] 4.69 µM | [9] 14.8 µM | [10] 4.69 µM
inactive: [6]

O=C(CCN1CCN(C(=O)OCc2cc(Cl)cc(Cl)c2)CC1)c1ccc2[nH]c(=O)oc2c1
inactive: [1] | [2] | [3] | [4] | [9] | [6]

C[N+](C)(C)CC(=O)O
active: [4] 16.6 µM
not listed: [6]
inactive: all other assays above

COc1ccc(-c2nc(N3CCOCC3)c3sc(CN(C)c4ncc(C(=O)NO)cn4)cc3n2)cn1
active: [1] 0.0118 µM | [2] 0.0066 µM | [3] 0.0935 µM | [4] 0.001 µM | [9] 0.001 µM | [6] 0.0118 µM | [7] 0.0066 µM | [8] 0.0341 µM | [10] 0.001 µM

COc1ccc(-n2c(C)c([N+](=O)[O-])c3ccc(O)cc32)cc1
active: [3] 7.43 µM | [4] 1.18 µM | [8] 19.2 µM | [10] 5.9 µM
not listed: [5]
inactive: all other assays above

CC[C@]1(O)C[C@@H]2CN(CCc3c([nH]c4ccccc34)[C@@](C(=O)OC)(c3cc4c(cc3OC)N(C)[C@H]3[C@@](O)(C(=O)OC)[C@H](OC(C)=O)[C@]5(CC)C=CCN6CC[C@]43[C@@H]65)C2)C1
active: [1] 26.6 nM and 133 nM | [2] 0.075 µM | [3] 21.1 nM and 133 nM | [4] 33.5 nM and 106 nM | [5] 43.7 nM and 174 nM | [9] 0.188 µM | [10] 1.33 µM

CC1(C)CCC(CN2CCN(c3ccc(C(=O)NS(=O)(=O)c4ccc(NCC5CCOCC5)c([N+](=O)[O-])c4)c(Oc4cnc5[nH]ccc5c4)c3)CC2)=C(c2ccc(Cl)cc2)C1
active: [1] 14.8 µM | [2] 2.96 µM | [3] 18.7 µM | [4] 0.0074 µM | [5] 27.3 µM | [9] 1.87 µM | [7] 14.8 µM | [10] 0.0418 µM

CC(=O)N[C@@H](CS)C(=O)O
not listed: [6]
inactive: all other assays above

N[C@@]1(C(=O)O)CS(=O)(=O)[C@H]2[C@H](C(=O)O)[C@H]21
active: [3] 1.87 µM | [4] 18.7 µM
inactive: [1] | [2] | [9] | [8]

O=C(OCC#CCSc1nnc(-c2cccc3ccccc23)o1)c1cc2ccccc2s1
not listed: [5] | [8] | [9]
inactive: all other assays above

O=c1cc(N2CCOCC2)oc2c(-c3cccc4c3sc3ccccc34)cccc12
active: [1] 18.7 µM | [2] 5.9 µM | [3] 14.8 µM | [4] 5.26 µM | [5] 21.7 µM | [9] 8.33 µM | [10] 5.26 µM
inactive: [8]

COc1ncc(-c2ccc3nccc(-c4ccnnc4)c3c2)cc1NS(=O)(=O)c1ccc(F)cc1F
active: [1] 4.69 µM | [2] 0.001 µM | [3] 0.0743 µM | [4] 0.001 µM | [9] 0.001 µM | [6] 7.43 µM | [8] 1.52 µM | [10] 0.0662 µM

CC(=O)Nc1ccc([C@H](C)C(=O)Nc2ncc(C(C)C)s2)cc1
active: [1] 1.48 µM | [2] 0.743 µM | [3] 0.743 µM | [4] 0.332 µM | [5] 4.32 µM | [9] 2.35 µM | [7] 4.18 µM | [8] 4.82 µM | [10] 1.18 µM

CCn1cc(C(=O)O)c(=O)c2ccc(C)nc21
not listed: [5]
inactive: all other assays above

C[C@H](NC(=O)c1sccc1OCc1ccc(Cl)cc1)c1ccccc1
active: [1] 18.7 µM | [3] 23.5 µM | [4] 13.2 µM | [5] 27.3 µM | [10] 23.5 µM
inactive: [2] | [6] | [8]

O=c1c(-c2ccc(O)cc2)coc2cc(OC3O[C@H](CO)[C@H](O)[C@H](O)[C@H]3O)cc(O)c12 (stereo partly specified)
inactive: [2] | [6] | [7]
active: [1] 3.72 µM | [3] 2.96 µM | [4] 2.96 µM | [9] 18.7 µM | [8] 9.61 µM

COc1cc2ncnc(Nc3ccc(F)c(Cl)c3)c2cc1OCCCN1CCOCC1
active: [1] 4.29 µM | [2] 1.71 µM and 8.41 µM | [3] 1.71 µM and 21.1 µM | [4] 1.91 µM and 26.6 µM | [5] 15.7 µM and 19.5 µM | [6] 42.9 µM | [8] 17.5 µM and 27.3 µM | [10] 34 µM

COc1cc2nc(-c3ccc(N4CCN(C)CC4)cc3)nc(NCCN3CCOCC3)c2cc1OC
active: [1] 0.0743 µM | [2] 0.148 µM | [3] 0.0235 µM | [4] 0.0372 µM | [9] 1.48 µM | [6] 0.935 µM | [8] 4.82 µM | [10] 1.87 µM

CCc1ccc(OCc2ccccc2C(=O)Nc2ccc3nc(C)cc(N)c3c2)cc1
active: [1] 11.8 µM | [2] 23.5 µM | [3] 2.96 µM | [4] 5.9 µM | [5] 8.63 µM | [6] 7.43 µM | [7] 14.8 µM | [8] 12.1 µM | [10] 8.33 µM

O=C(CCCCCCC(=O)Nc1ccccc1)NO
active: [1] 4.22 µM and 5.9 µM | [2] 1.33 µM and 1.87 µM | [3] 3.35 µM and 4.69 µM | [4] 1.48 µM | [9] 1 nM and 1.48 µM | [6] 3.35 µM and 4.69 µM | [7] 4.73 µM and 5.9 µM | [8] 2.73 µM and 7.64 µM | [10] 944 nM and 1.32 µM

Cc1cnc(C(=O)O)c[n+]1[O-]
not listed: [5] | [7] | [8]
inactive: all other assays above

CCC(=O)O[C@]1(C(=O)CO)CC[C@H]2[C@@H]3CCC4=CC(=O)CC[C@]4(C)[C@@H]3CC[C@@]21C
not listed: [6] | [7]
inactive: all other assays above

O=c1cc(-c2ccccc2)oc2cc(O)c(O)c(O)c12
not listed: [5] | [6] | [7]
inactive: all other assays above

CC[C@H]1OC(=O)[C@H](C)[C@@H](O[C@H]2C[C@@](C)(OC)[C@@H](O)[C@H](C)O2)[C@H](C)[C@@H](O[C@@H]2O[C@H](C)C[C@H](N(C)C)[C@@H]2O)[C@](C)(O)C[C@@H](C)CN(C)[C@H](C)[C@@H](O)[C@]1(C)O
not listed: [5] | [7] | [8]
inactive: all other assays above

CC(C)(C)COc1ccc(-n2cc(C(=O)O)cn2)cc1C#N
inactive: [1] | [2] | [3] | [6] | [7]

From PubChem BioAssay (NCATS)
